About 8,800 targets were measured; listed, in parts, are those with a hit and a random draw of the rest. About 0.5% of all pairs of compound and target were hits.
Legend:
Assay in all cases: log2 fold change, soluble protein after heating vs DMSO (PISA); higher = thermal stabilisation; K562 lysate, 10 uM; active = over 0.2 and 3.5 SD of the protein, either way, in both replicates (recomputed)
[1] = compound: CN1CC[C@H](c2c(O)cc(O)c3c(=O)cc(-c4ccccc4Cl)oc23)[C@H](O)C1 [alvocidib]
Method in brief: (§1)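 Quantification was by TMTpro 16plex LC-MS/MS with equalised channel sums, applied to the supernatant after 21,000xg for 90 min. Samples were crude K562 extract at 1 mg/mL protein in PBS pH 7.4 with 1 mM MgCl2, treated with 10 μM compound for 30 min, heated for 3 min across 48°C-58°C, pooled and brought to 0.5% NP-40 at 4°C. Values are log-two fold changes in thermal stability relative to solvent controls, from duplicates.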

[2] = compound: CN1CCc2c(c3ccccc3n2Cc2ccc(C(=O)NO)cc2)C1 [Tubastatin A]
Method in brief: as §1

[3] = compound: CNC(=O)C1=CC=CC=C1NC2=NC(=NC=C2Cl)NC3=C(C=C(C=C3)N4CCOCC4)OC
Method in brief: as §1

[4] = compound: CNC(=O)c1ccc(Nc2ncc(C(F)(F)F)c(NCc3nccnc3N(C)S(C)(=O)=O)n2)cc1 [defactinib]
Method in brief: as §1

[5] = compound: CNc1nc(-c2ccc3c(N)n[nH]c3c2)cc(N2C[C@@H](C(=O)NC3CCCCC3)CC[C@H]2C)n1
Method in brief: as §1

[6] = compound: COC(=O)N[C@@H](C)CNc1nccc(-c2cn(C(C)C)nc2-c2cc(Cl)cc(NS(C)(=O)=O)c2F)n1 [encorafenib]
Method in brief: as §1

[7] = compound: COC(=O)[C@H](CCSC)NC(=O)C1=C(C=C(C=C1)NC[C@H](CS)N)C2=CC=CC=C2
Method in brief: as §1

[8] = compound: COc1cc(Nc2ncc3c(n2)-c2ccc(Cl)cc2C(c2c(F)cccc2OC)=NC3)ccc1C(=O)O [alisertib]
Method in brief: as §1

[9] = compound: COc1cc2nc(-c3cc(F)ccc3O)nc(N[C@@H]3CNC[C@H]3C(C)(C)O)c2cc1OC
Method in brief: as §1

[10] = compound: COc1cc2ncnc(Nc3ccc(F)c(Cl)c3)c2cc1OCCCN1CCOCC1 [gefitinib]
Method in brief: as §1

[11] = compound: CS(=O)(=O)CCNCc1ccc(-c2ccc3ncnc(Nc4ccc(OCc5cccc(F)c5)c(Cl)c4)c3c2)o1 [lapatinib]
Method in brief: as §1

[12] = compound: CS(=O)(=O)N1CCN(Cc2cc3nc(-c4cccc5[nH]ncc45)nc(N4CCOCC4)c3s2)CC1 [pictilisib]
Method in brief: as §1

[13] = compound: C[C@@H](Oc1cc(-c2cnn(C3CCNCC3)c2)cnc1N)c1c(Cl)ccc(F)c1Cl [crizotinib]
Method in brief: as §1

[14] = compound: C[C@H](C1=CC=C(C=C1)C(=O)NC2=C3C=CNC3=NC=C2)N
Method in brief: as §1

[15] = compound: C[C@H](Nc1ncnc2nc[nH]c12)c1cc2cccc(Cl)c2c(=O)n1-c1ccccc1 [duvelisib]
Method in brief: as §1

[16] = compound: Cc1cc(Nc2cc(CN3CCOCC3)c3nc(C)c(Cc4ccc(Cl)cc4F)n3n2)n[nH]1 [gandotinib]
Method in brief: as §1

[17] = compound: Cc1cc(Nc2cc(N3CCN(C)CC3)nc(Sc3ccc(NC(=O)C4CC4)cc3)n2)n[nH]1 [tozasertib]
Method in brief: as §1

[18] = compound: Cc1ccc(-n2nc(C(C)(C)C)cc2NC(=O)Nc2ccc(OCCN3CCOCC3)c3ccccc23)cc1 [doramapimod]
Method in brief: as §1

[19] = compound: Cc1ccc(NC(=O)c2ccc(CN3CC[C@H](N(C)C)C3)c(C(F)(F)F)c2)cc1Nc1nccc(-c2cncnc2)n1 [bafetinib]
Method in brief: as §1

[20] = compound: Cc1cccc(CC(=O)N2CCc3c2ccc(-c2cn(C)c4ncnc(N)c24)c3F)n1
Method in brief: as §1

Measured: log2 fold change

DIAPH1 (UniProt O60610)
inactive: [1] 0.03 | [2] 0 | [3] -0.003 | [4] -0.018 | [5] -0.013 | [6] 0.003 | [7] 0.051 | [8] 0.005 | [9] 0.006 | [10] -0.001 | [11] -0.007 | [12] 0.014 | [13] 0.004 | [14] 0.06 | [15] -0.006 | [16] -0.063 | [17] 0.004 | [18] -0.003 | [19] -0.001 | [20] -0.021

CNST (UniProt Q6PJW8)
inactive: [1] 0 | [2] -0.055 | [3] 0.043 | [4] 0.041 | [5] -0.027 | [6] 0.03 | [7] -0.096 | [8] -0.031 | [9] 0.024 | [10] 0.002 | [11] 0.005 | [12] 0 | [13] 0.031 | [14] -0.022 | [15] -0.007 | [16] 0.033 | [17] 0.019 | [18] 0.005 | [19] 0.033 | [20] 0.025

CMBL (UniProt Q96DG6)
Chain of UniProt Q96DG6 (Q96DG6 whole entry, looked up): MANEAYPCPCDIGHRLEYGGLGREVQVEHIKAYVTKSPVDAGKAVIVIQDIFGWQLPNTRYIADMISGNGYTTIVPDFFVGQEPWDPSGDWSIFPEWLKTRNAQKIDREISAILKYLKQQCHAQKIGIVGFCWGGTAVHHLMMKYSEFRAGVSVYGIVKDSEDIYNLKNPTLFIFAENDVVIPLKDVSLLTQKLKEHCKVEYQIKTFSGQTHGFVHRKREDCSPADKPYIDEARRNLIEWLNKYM
inactive: [1] 0.006 | [2] 0.001 | [3] -0.012 | [4] -0.051 | [5] 0.013 | [6] -0.051 | [7] -0.009 | [8] 0.001 | [9] 0.038 | [10] 0.03 | [11] -0.024 | [12] 0.076 | [13] 0.065 | [14] -0.162 | [15] 0.031 | [16] 0.127 | [17] 0.016 | [18] -0.021 | [19] -0.028 | [20] -0.001

CHUK (UniProt O15111)
Chain of UniProt O15111 (O15111 whole entry, looked up): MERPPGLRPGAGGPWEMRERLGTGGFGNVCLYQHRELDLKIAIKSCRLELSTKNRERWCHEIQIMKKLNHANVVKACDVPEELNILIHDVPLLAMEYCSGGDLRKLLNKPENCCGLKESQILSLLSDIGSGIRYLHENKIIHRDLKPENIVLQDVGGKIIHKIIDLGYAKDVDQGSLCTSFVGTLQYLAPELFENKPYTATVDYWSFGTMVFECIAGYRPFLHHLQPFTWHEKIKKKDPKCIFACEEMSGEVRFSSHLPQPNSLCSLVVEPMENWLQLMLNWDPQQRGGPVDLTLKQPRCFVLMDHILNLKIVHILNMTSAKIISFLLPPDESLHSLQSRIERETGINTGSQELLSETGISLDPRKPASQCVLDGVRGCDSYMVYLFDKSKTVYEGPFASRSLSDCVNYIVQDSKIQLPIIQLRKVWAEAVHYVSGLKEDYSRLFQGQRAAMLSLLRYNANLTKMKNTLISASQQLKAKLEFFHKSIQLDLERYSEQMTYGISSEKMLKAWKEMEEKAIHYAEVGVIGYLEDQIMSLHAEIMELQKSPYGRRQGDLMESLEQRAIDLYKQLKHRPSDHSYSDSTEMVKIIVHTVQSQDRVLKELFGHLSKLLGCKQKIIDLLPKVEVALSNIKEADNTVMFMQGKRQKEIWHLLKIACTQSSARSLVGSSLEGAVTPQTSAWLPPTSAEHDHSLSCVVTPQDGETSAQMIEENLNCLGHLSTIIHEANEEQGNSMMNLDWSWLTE
inactive: [1] 0.029 | [2] -0.203 | [3] 0.077 | [4] 0.089 | [5] -0.039 | [6] -0.021 | [7] 0.121 | [8] 0.018 | [9] 0.052 | [10] -0.06 | [11] 0.001 | [12] -0.031 | [13] -0.067 | [14] 0.112 | [15] 0.036 | [16] -0.067 | [17] 0.024 | [18] 0.008 | [19] -0.001 | [20] -0.048

DHRS11 (UniProt Q6UWP2)
Chain of UniProt Q6UWP2 (Q6UWP2 whole entry, looked up): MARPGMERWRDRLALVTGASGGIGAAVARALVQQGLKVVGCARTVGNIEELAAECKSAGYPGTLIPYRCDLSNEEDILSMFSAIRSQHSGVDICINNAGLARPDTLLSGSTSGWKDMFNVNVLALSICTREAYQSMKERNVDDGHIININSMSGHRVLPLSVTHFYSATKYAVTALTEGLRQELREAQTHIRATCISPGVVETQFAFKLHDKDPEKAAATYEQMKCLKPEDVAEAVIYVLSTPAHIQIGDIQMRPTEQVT
inactive: [1] -0.001 | [2] -0.083 | [3] 0.055 | [4] 0.021 | [5] 0.031 | [6] 0.024 | [7] 0.109 | [8] -0.074 | [9] 0.031 | [10] -0.022 | [11] -0.017 | [12] 0.014 | [13] 0.024 | [14] -0.035 | [15] 0.024 | [16] -0.007 | [17] 0.028 | [18] -0.032 | [19] -0.051 | [20] -0.02

COG6 (UniProt Q9Y2V7)
Chain of UniProt Q9Y2V7 (Q9Y2V7 whole entry, looked up): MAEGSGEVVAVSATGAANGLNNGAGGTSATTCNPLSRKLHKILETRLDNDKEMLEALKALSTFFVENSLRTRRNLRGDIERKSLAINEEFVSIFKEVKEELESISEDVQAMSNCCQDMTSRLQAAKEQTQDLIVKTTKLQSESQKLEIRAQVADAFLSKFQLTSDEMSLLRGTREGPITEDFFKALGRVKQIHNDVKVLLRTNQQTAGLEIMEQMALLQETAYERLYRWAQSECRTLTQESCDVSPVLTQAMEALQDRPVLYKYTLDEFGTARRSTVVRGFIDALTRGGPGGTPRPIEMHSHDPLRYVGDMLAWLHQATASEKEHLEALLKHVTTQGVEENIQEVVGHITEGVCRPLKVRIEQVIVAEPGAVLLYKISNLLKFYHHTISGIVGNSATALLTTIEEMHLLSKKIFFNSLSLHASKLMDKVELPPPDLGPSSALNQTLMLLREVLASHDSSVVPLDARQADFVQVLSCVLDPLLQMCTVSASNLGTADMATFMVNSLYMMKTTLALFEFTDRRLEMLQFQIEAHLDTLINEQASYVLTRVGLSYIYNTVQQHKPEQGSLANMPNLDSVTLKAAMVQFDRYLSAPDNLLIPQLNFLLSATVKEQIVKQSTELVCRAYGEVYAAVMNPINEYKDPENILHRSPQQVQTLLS
inactive: [1] 0.026 | [2] -0.062 | [3] 0.059 | [4] -0.028 | [5] 0.059 | [6] -0.026 | [7] 0.034 | [8] 0.016 | [9] -0.017 | [10] 0.006 | [11] 0.012 | [12] -0.019 | [13] -0.104 | [14] -0.137 | [15] 0.014 | [16] -0.115 | [17] -0.011 | [18] 0.037 | [19] -0.071 | [20] 0.142

DNAH10 (UniProt Q8IVF4)
active: [14] -0.553
inactive: [1] -0.248 | [2] 0.056 | [3] -0.086 | [4] -0.074 | [5] 0.246 | [6] -0.04 | [7] -0.001 | [8] 0.027 | [9] 0.046 | [10] 0.043 | [11] -0.075 | [12] 0.066 | [13] -0.136 | [15] 0.044 | [16] 0.172 | [17] -0.024 | [18] 0.076 | [19] -0.08 | [20] 0.196

CPT1A (UniProt P50416)
active: [1] 0.407
inactive: [2] 0.261 | [3] 0.004 | [4] -0.053 | [5] 0.113 | [6] 0.036 | [7] 0.078 | [8] -0.014 | [9] -0.051 | [10] 0.031 | [11] 0.013 | [12] 0.014 | [13] 0.114 | [14] 0.009 | [15] 0.021 | [16] 0.057 | [17] 0.037 | [18] 0.038 | [19] -0.056 | [20] -0.027

CTNND1 isoform 3 (UniProt O60716)
Chain of UniProt O60716 (O60716 whole entry, looked up): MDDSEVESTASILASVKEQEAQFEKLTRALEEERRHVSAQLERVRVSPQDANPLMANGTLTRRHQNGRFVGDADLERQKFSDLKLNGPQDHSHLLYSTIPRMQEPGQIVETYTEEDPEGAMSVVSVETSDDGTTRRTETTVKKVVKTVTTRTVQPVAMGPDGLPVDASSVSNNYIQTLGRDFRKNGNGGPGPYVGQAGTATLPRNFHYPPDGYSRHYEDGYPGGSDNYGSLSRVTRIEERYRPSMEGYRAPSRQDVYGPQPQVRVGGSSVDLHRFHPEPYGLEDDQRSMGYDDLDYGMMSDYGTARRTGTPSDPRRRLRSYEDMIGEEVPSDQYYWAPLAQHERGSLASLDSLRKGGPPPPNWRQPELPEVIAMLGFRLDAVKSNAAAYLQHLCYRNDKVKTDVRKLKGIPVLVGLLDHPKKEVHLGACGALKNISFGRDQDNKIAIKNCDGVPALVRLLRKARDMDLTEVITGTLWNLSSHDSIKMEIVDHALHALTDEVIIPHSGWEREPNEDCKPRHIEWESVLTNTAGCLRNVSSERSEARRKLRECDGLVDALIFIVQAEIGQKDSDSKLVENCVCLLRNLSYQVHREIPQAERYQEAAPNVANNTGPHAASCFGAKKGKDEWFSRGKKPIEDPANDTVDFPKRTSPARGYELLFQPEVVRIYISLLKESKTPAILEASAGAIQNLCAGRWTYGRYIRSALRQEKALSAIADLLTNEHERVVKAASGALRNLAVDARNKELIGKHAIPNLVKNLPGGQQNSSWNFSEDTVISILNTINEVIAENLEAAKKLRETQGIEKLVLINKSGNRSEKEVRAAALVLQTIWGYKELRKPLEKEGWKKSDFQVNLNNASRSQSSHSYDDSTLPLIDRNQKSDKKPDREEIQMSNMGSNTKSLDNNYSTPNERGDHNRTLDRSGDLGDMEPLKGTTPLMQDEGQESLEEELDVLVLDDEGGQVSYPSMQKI
inactive: [1] -0.02 | [2] -0.159 | [3] 0.019 | [4] 0.045 | [5] -0.04 | [6] 0.013 | [7] 0.174 | [8] 0.026 | [9] 0.006 | [10] -0.023 | [11] -0.019 | [12] -0.047 | [13] -0.039 | [14] -0.006 | [15] 0.008 | [16] -0.001 | [17] 0.002 | [18] 0.007 | [19] -0.025 | [20] 0.04

CHORDC1 (UniProt Q9UHD1)
Chain of UniProt Q9UHD1 (Q9UHD1 whole entry, looked up): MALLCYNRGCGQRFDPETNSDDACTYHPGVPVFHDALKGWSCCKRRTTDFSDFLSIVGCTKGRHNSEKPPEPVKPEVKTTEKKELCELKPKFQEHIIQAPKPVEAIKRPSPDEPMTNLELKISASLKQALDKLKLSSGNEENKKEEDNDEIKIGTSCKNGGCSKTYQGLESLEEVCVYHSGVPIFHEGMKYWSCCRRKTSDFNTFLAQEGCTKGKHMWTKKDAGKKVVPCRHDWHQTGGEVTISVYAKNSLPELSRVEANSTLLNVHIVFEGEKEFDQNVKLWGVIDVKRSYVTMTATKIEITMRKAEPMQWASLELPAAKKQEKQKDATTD
inactive: [1] 0.033 | [2] 0.004 | [3] 0.007 | [4] 0 | [5] -0.002 | [6] -0.029 | [7] -0.018 | [8] -0.012 | [9] -0.008 | [10] -0.026 | [11] -0.001 | [12] 0.009 | [13] 0.022 | [14] 0.18 | [15] 0.006 | [16] -0.011 | [17] 0.022 | [18] -0.028 | [19] 0.022 | [20] -0.031

DERA (UniProt Q9Y315)
Chain of UniProt Q9Y315 (Q9Y315 whole entry, looked up): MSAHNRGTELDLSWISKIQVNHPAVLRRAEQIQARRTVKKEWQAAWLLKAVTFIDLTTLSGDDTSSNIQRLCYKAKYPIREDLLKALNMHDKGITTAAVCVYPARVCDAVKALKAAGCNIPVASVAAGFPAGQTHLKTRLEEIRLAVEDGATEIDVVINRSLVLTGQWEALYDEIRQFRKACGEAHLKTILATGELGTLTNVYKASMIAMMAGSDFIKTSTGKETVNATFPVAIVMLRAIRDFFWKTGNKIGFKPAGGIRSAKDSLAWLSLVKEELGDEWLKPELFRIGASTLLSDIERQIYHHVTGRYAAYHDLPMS
active: [14] 0.732
inactive: [1] 0.121 | [2] 0.018 | [3] 0.033 | [4] -0.003 | [5] 0.085 | [6] -0.005 | [7] -0.053 | [8] -0.059 | [9] -0.01 | [10] 0.087 | [11] -0.002 | [12] -0.028 | [13] -0.015 | [15] -0.004 | [16] -0.072 | [17] -0.028 | [18] -0.001 | [19] 0.012 | [20] -0.132

CHURC1 isoform 2 (UniProt Q8WUH1)
Chain of UniProt Q8WUH1 (Q8WUH1 whole entry, looked up): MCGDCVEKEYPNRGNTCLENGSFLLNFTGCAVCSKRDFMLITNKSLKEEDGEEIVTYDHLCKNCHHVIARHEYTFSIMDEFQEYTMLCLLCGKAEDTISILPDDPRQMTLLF
inactive: [1] 0.002 | [2] 0.002 | [3] 0 | [4] 0.051 | [5] 0.024 | [6] -0.068 | [7] -0.005 | [8] 0.013 | [9] -0.145 | [10] -0.025 | [11] 0.012 | [12] 0.043 | [13] -0.047 | [14] 0.026 | [15] 0.049 | [16] -0.014 | [17] -0.032 | [18] -0.01 | [19] -0.019 | [20] -0.001

CXorf38 (UniProt Q8TB03)
Chain of UniProt Q8TB03 (Q8TB03 whole entry, looked up): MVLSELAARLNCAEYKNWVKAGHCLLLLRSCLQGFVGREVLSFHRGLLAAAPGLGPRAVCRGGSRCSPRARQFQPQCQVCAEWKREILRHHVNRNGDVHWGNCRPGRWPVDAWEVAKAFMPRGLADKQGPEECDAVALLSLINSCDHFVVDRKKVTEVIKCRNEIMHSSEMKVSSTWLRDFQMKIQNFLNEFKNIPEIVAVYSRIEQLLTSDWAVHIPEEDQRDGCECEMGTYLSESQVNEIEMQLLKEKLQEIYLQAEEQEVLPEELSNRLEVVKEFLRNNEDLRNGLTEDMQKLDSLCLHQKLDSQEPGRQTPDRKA
inactive: [1] 0 | [2] 0.039 | [3] 0.04 | [4] -0.012 | [5] -0.016 | [6] 0.02 | [7] -0.012 | [8] -0.021 | [9] -0.058 | [10] -0.056 | [11] -0.05 | [12] -0.017 | [13] -0.019 | [14] -0.039 | [15] 0.013 | [16] 0.037 | [17] 0.037 | [18] 0.013 | [19] -0.018 | [20] -0.033

CYP24A1 (UniProt Q07973)
Chain of UniProt Q07973 (Q07973 whole entry, looked up): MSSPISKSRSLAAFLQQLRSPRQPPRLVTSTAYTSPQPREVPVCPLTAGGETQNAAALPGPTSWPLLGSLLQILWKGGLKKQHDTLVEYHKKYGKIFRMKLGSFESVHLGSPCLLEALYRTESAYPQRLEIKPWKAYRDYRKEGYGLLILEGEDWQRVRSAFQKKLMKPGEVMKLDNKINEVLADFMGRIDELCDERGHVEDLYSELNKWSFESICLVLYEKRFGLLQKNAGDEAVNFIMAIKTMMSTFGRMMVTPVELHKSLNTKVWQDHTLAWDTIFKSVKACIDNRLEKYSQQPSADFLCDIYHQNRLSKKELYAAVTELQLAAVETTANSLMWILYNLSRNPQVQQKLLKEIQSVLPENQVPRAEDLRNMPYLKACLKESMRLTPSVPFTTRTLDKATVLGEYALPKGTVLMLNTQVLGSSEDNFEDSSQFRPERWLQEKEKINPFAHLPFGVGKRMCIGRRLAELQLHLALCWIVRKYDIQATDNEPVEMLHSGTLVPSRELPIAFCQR
active: [14] -0.462
inactive: [1] -0.258 | [2] 0.163 | [3] -0.021 | [4] -0.158 | [5] 0.226 | [6] 0.011 | [7] 0.043 | [8] 0.049 | [9] 0.13 | [10] -0.05 | [11] -0.099 | [12] 0.015 | [13] -0.289 | [15] 0.077 | [16] 0.235 | [17] -0.02 | [18] 0.006 | [19] -0.209 | [20] 0.325

CKM (UniProt P06732)
Chain of UniProt P06732 (P06732 whole entry, looked up): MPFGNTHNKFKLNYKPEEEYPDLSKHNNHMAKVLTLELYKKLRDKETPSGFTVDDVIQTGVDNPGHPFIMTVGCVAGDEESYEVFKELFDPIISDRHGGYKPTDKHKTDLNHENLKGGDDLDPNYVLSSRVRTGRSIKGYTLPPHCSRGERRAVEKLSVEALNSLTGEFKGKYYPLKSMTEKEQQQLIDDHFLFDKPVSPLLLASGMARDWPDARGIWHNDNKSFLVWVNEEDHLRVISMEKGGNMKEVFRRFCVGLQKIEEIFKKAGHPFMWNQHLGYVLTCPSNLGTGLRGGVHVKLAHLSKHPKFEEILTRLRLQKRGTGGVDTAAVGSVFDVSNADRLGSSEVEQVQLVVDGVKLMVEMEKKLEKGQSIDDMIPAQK
active: [14] -0.431
inactive: [1] -0.126 | [2] -0.091 | [3] -0.049 | [4] -0.033 | [5] -0.037 | [6] 0.016 | [7] 0.026 | [8] -0.015 | [9] 0.031 | [10] -0.065 | [11] -0.041 | [12] -0.035 | [13] -0.13 | [15] 0.087 | [16] 0.096 | [17] -0.078 | [18] -0.019 | [19] -0.023 | [20] 0.113

CKAP5 (UniProt Q14008)
inactive: [1] 0.008 | [2] -0.076 | [3] 0.019 | [4] 0.008 | [5] 0.003 | [6] 0.013 | [7] 0.074 | [8] 0.012 | [9] 0.007 | [10] -0.005 | [11] 0.001 | [12] 0.013 | [13] -0.017 | [14] 0.004 | [15] 0.001 | [16] -0.053 | [17] 0.01 | [18] 0.011 | [19] 0.005 | [20] 0.015

From the supplement of paper PMC10849652
